Reference: PubChem BioAssay AID624483 (NMMLSC, 2012)
Out of some 360,000 compounds screened, about 11,000 (3.1%) were called active. Inconclusive results (about 2%) are left out. Rule as the data show it: active = fluorescence intensity above about 16000; inconclusive = no clear call, values can overlap the other calls; inactive = below that. The list comes from a sample in which actives are over-represented; it also holds similar structures and randomly drawn compounds.

test: compound fluorescence in toxin protease inhibitor counterscreen, primary screen, artefact control for toxin protease inhibitor project, biochemical, multiplex microsphere, HTS (AID 624483); details: compound autofluorescence counterscreen, microsphere flow cytometry; hits give high values

| Compound | fluorescence intensity |
| --- | --- |
| CCN(CC)C(=O)c1ccc(NC(=O)c2sccc2-c2ccccc2)cc1 | 4580 (inactive) |
| COc1ccc(-c2cc3nc(C)c(CCC(=O)NC(C)CCc4ccco4)c(C)n3n2)c(OC)c1 (stereo unspecified) | 3850 (inactive) |
| O=C(NCc1ccc(F)cc1F)[C@@H]1CCCN1C(=O)[C@@H]1CCCN1C(=O)c1cccc(Cl)c1 | 6340 (inactive) |
| O=CNc1cc(-c2ccc(C(=O)N3CCOCC3)cc2)cn2c(-c3ccc(F)cc3)cnc12 | 4100 (inactive) |
| CCCCn1c(SCC(=O)NCC2CCCO2)nc2ccc(N3CCOCC3)cc2c1=O (stereo unspecified) | 21100 (active) |
| Cc1noc(C)c1-c1ccc(C(=O)NCc2ccncc2)c2occc12 | 3470 (inactive) |
| Cc1ccc(OCCCC(=O)Nc2ccc(S(=O)(=O)Nc3cc(C)nc(C)n3)cc2)cc1 | 5510 (inactive) |
| CC1(C(=O)NCc2ccc3c(c2)OCO3)CCN1CCc1ccccc1 (stereo unspecified) | 3940 (inactive) |
| Cc1ccc(F)c(S(=O)(=O)NC(=O)C2(C)CCN2C(=O)c2ccco2)c1 (stereo unspecified) | 3860 (inactive) |
| CN(c1cccc(NC(=O)c2ccc(CN3CCc4ccccc4C3)cc2)c1)S(C)(=O)=O | 3600 (inactive) |
| Cc1ccccc1NC(=O)CSc1ccc2nnc(-c3ccccn3)n2n1 | 6840 (inactive) |
| COc1ccc(CCN2C(=O)c3[nH]nc(-c4ccccc4O)c3C2c2ccc(C)cc2)cc1OC (stereo unspecified) | 17800 (active) |
| O=C(O)CN(Cc1ccco1)S(=O)(=O)c1ccccc1 | 3010 (inactive) |
| COc1ccc(/C=N/Nc2nc3ccccc3c(=O)[nH]2)cc1 | 19400 (active) |
| Cn1c2c(c(=O)n(C)c1=O)C(c1cccc(F)c1)C(C#N)=C(N)O2 (stereo unspecified) | 4470 (inactive) |
| CCOC(=O)C1=CC[C@@H](c2ccccc2)N(S(=O)(=O)c2ccc(C)cc2)[C@H]1c1cccc(OC)c1 | 6140 (inactive) |
| C=CCC[C@@H](CCCCC)OC(=O)/C=C/[C@@H](O)[C@H](O)C[C@H](O)CC=C | 6190 (inactive) |
| CS(=O)(=O)C1=NN2C(=N)/C(=C\c3ccc(OCCOc4ccccc4)cc3)C(=O)N=C2S1 | 3680 (inactive) |
| CCn1c(CNC(=O)c2ccc(OC)c(OC)c2)nnc1SCC(=O)Nc1ccccc1 | 11100 (inactive) |
| CC(C)Nc1nc(NCCOc2ccccc2Cl)c2sccc2n1 | 4090 (inactive) |
| COc1ccc(NC(=O)C2(C)Cc3c(-c4cccc(NC(C)=O)c4)ccnc3O2)cc1 (stereo unspecified) | 3560 (inactive) |
| NNc1nc2c(Cl)cccc2s1 | 6940 (inactive) |
| CCCCCc1c(Cc2ccccc2)ncn1CCc1ccccc1OC | 4640 (inactive) |
| CCc1c(C)nc2ncnn2c1N1CCC(C(=O)NCc2ccc3c(c2)OCO3)CC1 | 20900 (active) |

| Compound | fluorescence intensity |
| --- | --- |
| CCc1nc2c(OCCOc3ccccc3)cccn2c1N(C)C(=O)c1ccc(OC)cc1 | 3960 (inactive) |
| CC(=O)NN=C(C)c1ccc(NC(=O)C2CC2)cc1 | 3420 (inactive) |
| C=CCn1c(SCc2csc(C)n2)nc2scc(-c3ccc(C)o3)c2c1=O | 21100 (active) |
| CN(C)C(=O)c1cccn(Cc2cccc(C(F)(F)F)c2)c1=O | 4630 (inactive) |
| COc1ccc(NC(=O)C2(C)Cc3c(-c4cccc(NC(C)=O)c4)ccnc3O2)cc1OC (stereo unspecified) | 3020 (inactive) |
| O=C(O)c1cc(S(=O)(=O)NC2CCCc3ccccc32)ccc1O (stereo unspecified) | 3070 (inactive) |
| COc1ccc(C(O)c2nc(-c3ccc(OC)nc3)cs2)cc1 (stereo unspecified) | 3040 (inactive) |
| C#CCOc1ccccc1/C=C1/C(=O)ON=C1C | 4290 (inactive) |
| O=C(CN(C(=O)c1nsc(Cl)c1Cl)c1cccc(F)c1)NC1CCCC1 | 4350 (inactive) |
| CCC1OC(C2CC2)CC2=C1C(=O)OC(C)(C)O2 (stereo unspecified) | 5440 (inactive) |
| Cc1ccc2[nH]c(=O)c(-c3nc4c(C)cccn4c3NCc3ccco3)cc2c1 | 2400 (inactive) |
| COc1ccc(C(=O)Cn2nnc(-c3ccc(N4CCOCC4)cc3)n2)cc1OC | 24200 (active) |
| Cc1nn(Cc2ccc(C(=O)N3N=C(C(F)F)CC3(O)C(F)F)cc2)c(C)c1[N+](=O)[O-] (stereo unspecified) | 20600 (active) |
| CN(C)N1C(N)=C(C#N)C(c2ccc(Br)cc2)C2=C1CCCC2=O (stereo unspecified) | 4350 (inactive) |
| NC(=O)c1c(NC(=O)CSc2nnc(-c3ccco3)n2N)sc2c1CCCC2 | 2490 (inactive) |
| Cc1cccc(C)c1N1CCN(S(=O)(=O)N2CCCCC2)CC1 | 3490 (inactive) |
| COc1ccc(N2CC(C)Cn3c2nc2c3c(=O)n(Cc3ccccc3F)c(=O)n2C)c(OC)c1 (stereo unspecified) | 5760 (inactive) |
| CCN(CC(=O)NC(C)C)C(=O)CCNC(=O)c1ccc(Cl)cc1 | 23900 (active) |
| O=C(Nc1cccc2ccccc12)c1[nH]c(-c2ccccc2)c2c1C(=O)N(C1CC1)C2=O | 5310 (inactive) |
| COc1ccccc1C(=O)NC(=S)Nc1ccccc1N1CCCCC1 | 5870 (inactive) |
| Cc1ccc(-n2nc3cc(Cl)c(NC(=O)c4ccco4)cc3n2)cc1 | 20600 (active) |
| CC(=O)c1cccc(-c2cnc3c(NC=O)cc(-c4ccc(N5CCN(C)CC5)cc4)cn23)c1 | 3240 (inactive) |
| CC(C)CC(NC(=O)C1CCCN1C(=O)[C@@H](C)NC(=O)OCc1ccccc1)C(=O)NCC(N)=O (stereo partly specified) | 3990 (inactive) |
| Fc1ccc(-c2ccc(-c3nn4c(-c5ccco5)nnc4s3)o2)cc1 | 3990 (inactive) |

| Compound | fluorescence intensity |
| --- | --- |
| Cc1cc(N=CC2=C(O)CCCC2=O)no1 | 3160 (inactive) |
| CC(c1ccco1)N(C(=O)Nc1ccccc1)C1CCCCC1 (stereo unspecified) | 20500 (active) |
| COc1cc(NC(=O)c2ccccc2)c(OC)cc1NC(=O)Cc1ccccc1 | 4090 (inactive) |
| COc1ccc(CC(N)c2csc(NC(=O)Cc3ccccc3)n2)cc1 (stereo unspecified) | 3080 (inactive) |
| CC(C)OCCCNc1nc2c(c(=O)n(Cc3ccccc3F)c(=O)n2C)n1C | 23400 (active) |
| COc1ccc2ccccc2c1CNc1nnnn1C | 4610 (inactive) |
| C=CCN(CC=C)S(=O)(=O)c1ccc(C(=O)Nc2nc3c(s2)CCc2ccccc2-3)cc1 | 11000 (inactive) |
| COc1ccc(-n2c(C)cc(C(=O)COC(=O)c3cc(OC)c(OC)cc3NC(=O)c3cccs3)c2C)cc1 | 2450 (inactive) |
| O=C1C(=O)N(c2ccccc2)c2ccccc21 | 22200 (active) |
| COc1ccc(S(=O)(=O)Nc2cccnc2)c(Cl)c1Cl | 3840 (inactive) |
| CCOC(=O)C1(C)CCCN(C(=O)c2ccc(F)c(Cl)c2)C1 (stereo unspecified) | 3580 (inactive) |
| C/C(=N/NC(=O)CCc1ccccc1)c1ccco1 | 2010 (inactive) |
| Cc1ccc(C(C)C)c(OCc2nnc(SCC(=O)Nc3nccs3)n2C)c1 | 17800 (active) |
| O=c1c(-c2ccc(Cl)cc2)[n+]([O-])c2ccccc2n1OCc1nc2ccccc2[nH]1 | 4300 (inactive) |
| Cc1ccc(C(=O)c2ccc(N3CCN(C)CC3)c([N+](=O)[O-])c2)cc1 | 2490 (inactive) |
| CC1(C)OC(=O)C2=C(C[C@@H](C3CCCC3)O[C@@H]2c2ccc(Cl)cc2)O1 | 6120 (inactive) |
| CC(C(=O)O)n1cnc2sc3c(c2c1=O)CCCC3 (stereo unspecified) | 4940 (inactive) |
| CCCCC[C@H](C)N1C[C@@H](COCc2ccccc2)Oc2cc(N3CC[C@@H](N(C)C)C3)ccc2S1(=O)=O | 5700 (inactive) |
| CCN(CC)CCCNC(=O)c1cc(-c2cccc(Cl)c2)on1 | 22000 (active) |
| CC1=C(C(=O)N2CCOCC2)CC(CC(=O)NCCCN(C)C)C(=O)N1Cc1ccc(C(C)(C)C)cc1 (stereo unspecified) | 5880 (inactive) |
| CSc1ccccc1C(=O)Nc1cccc(C(C)=O)c1 | 26700 (active) |
| Cc1ccccc1-c1ccc(Nc2ccc(C(=O)N3CCOCC3)cc2)nn1 | 16400 (active) |
| OC(c1ccccc1)c1nc(/C=C/c2ccc(C(F)(F)F)cc2)cs1 (stereo unspecified) | 2820 (inactive) |
| CCOc1cc(C2C(C(=O)OC)=CN(C3CCCC3)C=C2C(=O)OC)cc(Br)c1O | 8950 (inactive) |

| Compound | fluorescence intensity |
| --- | --- |
| CC1(C(=O)O)CCN1C(=O)/C=C/c1ccccc1 (stereo unspecified) | 3910 (inactive) |
| CC1OC2C(OC1C)N(S(C)(=O)=O)CCN2S(C)(=O)=O (stereo unspecified) | 15900 (inactive) |
| CC(OC(=O)c1ccccc1OCc1ccc(Cl)cc1)C(N)=O (stereo unspecified) | 4810 (inactive) |
| Cc1ccc(/C=N/NC(=O)c2sccc2OCc2ccc(F)cc2)cc1 | 3080 (inactive) |
| COc1ccc(Nc2ccc3ccccc3c2)cc1 | 3980 (inactive) |
| Cc1ccc(S(=O)(=O)NCCNC(C)c2ccc(Br)cc2)cc1 (stereo unspecified) | 3800 (inactive) |
| CCOC(=O)c1ccc2c(c1)nc(SCC(=O)NC(C)C)n2CC | 19400 (active) |
| CC(C)C[C@H]1CNC(=O)C(=O)N1C[C@H]1CCCN1C[C@H](Cc1ccc(O)cc1)N1C[C@H](CC(C)C)N(CC2CCCCCC2)C(=O)C1=O | 4880 (inactive) |
| Cc1nc2ccccc2c2oc(C(=O)NCCCN3CCC(C)CC3)cc12 | 6790 (inactive) |
| COc1ccc(C(C)C)cc1-c1ccc2nncn2c1 | 3610 (inactive) |
| COc1cc(NC(=O)c2ccc(CNc3c(N4CCCC4)c(=O)c3=O)cc2)cc(OC)c1OC | 4980 (inactive) |
| COc1cc(OC)cc(C2=Cc3ccccc3C(CC(=O)c3ccco3)N2c2ccc(-c3cnc(OC)nc3)cc2)c1 (stereo unspecified) | 5230 (inactive) |
| O=S1(=O)CC(N2CCN(Cc3ccccc3F)CC2)CN1Cc1cn(Cc2ccccc2)nn1 (stereo unspecified) | 5590 (inactive) |
| Cn1c(=O)cc(OCC(=O)N2CCN(c3ccccc3F)CC2)c2ccccc21 | 2380 (inactive) |
| CC(C)CCOc1ccc(C(=O)Nc2cc(S(=O)(=O)N3CCOCC3)ccc2N2CCOCC2)cc1 | 3010 (inactive) |
| CC(=O)N1Cc2cc(C(=O)NCc3cccc(F)c3)nc(-c3cccc(C4=CCCCC4)c3)c2[C@H]1CCO | 5630 (inactive) |
| O=C(COC(=O)c1ccccc1NC(=O)c1ccco1)Nc1ccc2c(c1)OC(F)(F)O2 | 21800 (active) |
| COc1cccc(NC(=O)CCNS(=O)(=O)c2ccc3c(c2)oc(=O)n3C)c1 | 4240 (inactive) |
| CNC(=O)c1nnc(Cc2ccc(Cl)cc2)o1 | 4900 (inactive) |
| Cc1ccc(S(=O)(=O)C(C#N)c2nc3ccccc3nc2N2CCCC2)cc1C (stereo unspecified) | 19400 (active) |
| CCOC(=O)c1cc(-c2nnc(-c3cc(OC)c(OC)c(OC)c3)o2)c(C)nc1C | 3800 (inactive) |
| O=C1C(Cl)=C(N2CCOCC2)C(=O)N1c1ccccc1 | 5720 (inactive) |
| CCCC(=O)N1CCC1(C)C(=O)NS(=O)(=O)c1ccc(Cl)cc1 (stereo unspecified) | 2920 (inactive) |
| COC(=O)c1ccc(CN2CCC(CO)(Cc3ccc(OC)cc3)CC2)cc1 | 3600 (inactive) |
